Shown are actives, neighbours in structure and some others; about 6.5% of the full set was active somewhere.
Vaccinia Venus – inhibitors of vaccinia virus (Venus reporter) | Vaccinia virus Venus reporter expression, fluorescence | Potency, µM (series often up to 36.5 µM), inactives show top-dose activity change, negative = inhibition, hits mostly inhibitors | 0.46% of 330,000 active | AID 720580; calls by dose curve; tested in A549 cells; note: potency is the fitted concentration of half-maximal effect; nearly all actives have a fitted effect of over 30% in size
MARV entry inh – inhibitors of Marburg virus binding or cell entry; Marburg virus pseudotyped entry inhibition, cell reporter; Potency, µM (top dose mostly 37.8 µM), for the others: top-dose activity change, negative = inhibition, actives largely listed as inhibitors; 1.8% of 300,000 active; AID 540276; calls by dose curve; tested in HEK293 cells; note: potency is the fitted concentration of half-maximal effect
LASV entry inh – inhibitors of Lassa virus binding or cell entry; Lassa virus pseudotype entry inhibition, cell reporter; Potency, µM (doses to about 37.9 µM), for inactives: at the highest dose activity change, negative = inhibition, hits mostly inhibitors; 1.2% of 300,000 active; AID 540256; calls by dose curve; tested in HEK293 cells; note: potency is the fitted concentration of half-maximal effect; nearly all actives have a fitted effect of over 50% in size
HCMV inh – human cytomegalovirus inhibition; HFF cells, HCMV-luciferase reporter, 72 h; stronger effect = lower value; activity change, negative = inhibition, % at 57.5 µM; 4.5% of 410,000 active; AID 1259415; in the data active = activity change below about -60%; inconclusive = no clear call, values can overlap the other calls; inactive = above about -39%
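Steps: HFFs plated, 16 h 37C; compounds added; HCMV-luciferase added to MOI 1 PFU/cell; 72 h 37C; OneGlo reagent, 5 min room temperature; luminescence read, normalized to controls.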
VACV mCherry inh – vaccinia inhibition (mCherry reporter); Vaccinia virus mCherry reporter infection, fluorescence; Potency, µM (top dose mostly 36.5 µM), for the others: at the top dose activity change, negative = inhibition, usual class: inhibitors; 0.63% of 310,000 active; AID 720579; calls by dose curve; tested in A549 cells; note: potency is the fitted concentration of half-maximal effect; nearly all actives have a fitted effect of over 35% in size
FMDV antiviral – blocks foot and mouth disease virus. FMDV antiviral cell-based qHTS. Potency, µM (doses to about 57.9 µM), without a hit: top-dose activity change, negative = inhibition, hits mostly inhibitors. 1.2% of 410,000 active. AID 1159524; calls by dose curve; tested in HEK293T cells; note: read-out not given here; potency is the fitted concentration of half-maximal effect; nearly all actives have a fitted effect of over 45% in size
* = called active by the depositor; i = inactive; ? = inconclusive; · = not tested or not shown; + = active, no number; ! = not active in a repeat; [ ] = another dose, or the depositor's remark. % is set by controls: 0 for no effect and ±100 for the full control effect.

SMILES	Vaccinia Venus	MARV entry inh	LASV entry inh	HCMV inh	VACV mCherry inh	FMDV antiviral
COc1ccccc1NC(=O)Cn1nnc(C(=O)NCc2ccc3c(c2)OCO3)c1N	20%[7.34 µM]	15%[46.1 µM]	-3%[46.1 µM]	-69*!	2%[7.34 µM]	-15%
Cc1c(C(=O)NCc2ccc(C(C)C)cc2)sc(=O)n1Cc1ccc(S(=O)(=O)N(C)C)cc1	-28%	·	·	-68*	-5%	11µM*
COCCNS(=O)(=O)c1ccc(-c2ccc(C)cc2)cc1	·	-1%	?	-64*	·	4%
COc1ccc(-c2nn(C)c3sc(C(=O)Nc4cc(OC)c(OC)c(OC)c4)cc23)cc1OC	-3%[7.34 µM]	?	?	-98*	-11%[7.34 µM]	-11%
O=C(NCCc1csc(-c2ccccc2)n1)c1c(F)cccc1Cl	-5%	6%[46.1 µM]	?	-70*	-10%	13%
CCOC(=O)C1CCCN(C(=O)Cn2ncc3c(C)n(Cc4ccc(Cl)cc4)c(C)c3c2=O)C1 (stereo unspecified)	-16%	3%[46.1 µM]	-2%[46.1 µM]	-9	-6%	18µM*
O=C(CNSc1ccc([N+](=O)[O-])cc1[N+](=O)[O-])OCc1ccccc1	·	·	·	-24	·	·
COc1ccc2c(c1)[nH]c1c(N3CCSCC3)ncnc12	-25%	?	?	?	?	25µM*
O=C(Nc1ccccc1OCc1cc(=O)n2ccccc2n1)c1ccccc1F	-12%	·	-5%[46.1 µM]	-5	-4%	-4%
COc1cc([N+](=O)[O-])ccc1NC(=O)CC1SC(=Nc2ccc(F)cc2)N(CCC2=CCCCC2)C1=O (stereo unspecified)	1%	?	3.2µM*	-99*	-9%	?
C=CCn1c(-c2cc(OC)c(OC)c(OC)c2)n[nH]c1=S	·	8%	-5%	18	·	17%
Cc1cc(Cl)c(OCCOCCN2CCN(C)CC2)c(Br)c1	-11%	?	-29%[46.1 µM]	3	i	-13%
Cn1c(-c2ccccc2)c(C(=O)CCl)c2ccccc21	-22%	?	-27%	-101*	-27%	10µM*
CN(CC(=O)Nc1ccc(Cl)cc1)C(=O)c1ccc(N2CCCC2=O)cc1	·	·	·	-15	·	15%
N#Cc1ccc(Oc2cccc3cccnc23)c([N+](=O)[O-])c1	-11%	-13%[46.1 µM]	?	?	-17%	-10%
O=c1c2ccccc2c(-c2ccccc2)nn1Cc1ccc(Cl)cc1	-19%	-28%	0%	22	-14%	-14%
CC(C)(C)c1ccc(C(=O)NNc2ncnc3c2cnn3-c2ccccc2)cc1	-1%	·	?	-73*	-7%	17%
COc1ccc(CN(C)C(=O)c2ccc(Oc3ccccc3)cc2)cc1F	-11%	?	?	10	-22%	-10%
O=C(NCCc1ccc(Cl)cc1)c1cccn1-c1nnc(N2CCCC2)s1	-10%	·	4%[46.1 µM]	0	-16%	2%
CCCC1=Nc2cc(C(=O)NCCc3ccccc3)ccc2Sc2ccc(C)cc21	?	?	-11%[46.1 µM]	-67*	-7%	-2%
COc1ccccc1CN1C(=O)C(C)ON=C1c1ccccc1F (stereo unspecified)	-1%	·	·	-80*	i	-19%
O=C(N/N=C/c1ccccn1)c1ccc(Cl)cc1	-21%	?	?	-97*	3.2µM*	?
Cc1ccccc1-n1c(=O)n(CCc2ccccc2)c(=O)c2[nH]cnc21	·	·	·	1	·	-9%
O=C(CCl)N1CCN(S(=O)(=O)c2ccc3c(c2)CCC3)CC1	·	·	·	-80*	·	20µM*
COc1cc2c(cc1OC)C(COc1ccc3c(C)cc(=O)oc3c1)N(C(=O)c1cccc(OC)c1OC)CC2 (stereo unspecified)	-9%	-5%[46.1 µM]	2.8µM*	10	-11%	-30%
SMILES	Vaccinia Venus	MARV entry inh	LASV entry inh	HCMV inh	VACV mCherry inh	FMDV antiviral
Cc1ccc2c(c1)CN(CCNC(=O)C(C)Oc1ccccc1)CC(C)O2 (stereo unspecified)	-3%	·	·	·	-13%	-8%
Cc1ccc(/C=C/c2onc(C)c2S(=O)(=O)N2CCC(C(=O)N3CCCCC3)CC2)cc1	?	·	·	-38	-29%	-22%
Cc1cccc(C(=O)Nc2nnc(S(=O)(=O)N(C)Cc3ccc(Cl)cc3)s2)c1	-13%	·	26%[46.1 µM]	?	-7%	-14%
Cc1cc(Br)cc(C)c1OCC(=O)Nc1ccc(S(=O)(=O)Nc2ncccn2)cc1	-21%	-1%[46.1 µM]	-16%[46.1 µM]	13	-16%	-14%
S=C(NCc1ccco1)N/N=C/c1ccc(Cl)cc1	-19%	-10%	4.6µM*	0	?	4%
COc1cc(/C=C/c2cccc[n+]2C)ccc1OCC(=O)Nc1ccccc1C	3%	0%[46.1 µM]	3%[46.1 µM]	?	-14%	2%
CCOc1ccc(OCC)c(Nc2cc(C)nc3nc(-c4ccco4)nn23)c1	5%	·	2%[46.1 µM]	1	4%	-10%
Cc1ccc(NC(=S)NCCN(C2CCCCC2)C2CCCC2)cc1C	-20%	9.2µM*	?	-38	?	-16%
Cc1ccccc1OCCn1cc(C(=O)O)c2ccccc21	-17%	17%[46.1 µM]	8%[46.1 µM]	7	-6%	9%
COc1cccc(C2C(=O)N(C3CCCCC3)CC(=O)N2Cc2ccc(Cl)cc2)c1 (stereo unspecified)	-9%	·	-15%[46.1 µM]	-68*	-13%	1%
C=CCOc1c(Br)cc(CNc2ccc(NC(=O)C(C)C)c(OC)c2)cc1OC	·	?	?	-98*	·	?
CN(C)c1nc2cc(Cl)ccc2cc1CN(Cc1ccc2c(c1)OCO2)C(=O)c1ccoc1	-2%	·	·	·	-9%	6%
O=C(Nc1ccc(-c2csc(Nc3cccc(C(F)(F)F)c3)n2)cc1)c1cc([N+](=O)[O-])cc(C(F)(F)F)c1	?	·	·	-78*	-29%	?
CSC1=NCCN1C(=O)c1c(F)cccc1Cl	-12%	?	0%	-100*	i	-2%
Cc1ccnc2c(Cl)ccc(Cl)c12	-9%	·	·	·	-11%	·
O=C1C=C(C2OC(CO)C(O)C2O)C(=O)N1 (stereo unspecified)	1%	·	·	-16	-4%	40µM*
CCN1/C(=C/c2ccc3cc(C)ccc3[n+]2CC)Sc2ccccc21	·	1µM*	5.2µM*	-102*	·	20µM*
S=C(NCCCc1ccccc1)Nc1ccc(Cl)cc1	?	5%	-27%	-98*	-8%	1%
CC(C)(C)OC(=O)N[C@@H](Cc1ccccc1)c1nnc(SCC(N)=O)o1	·	·	·	3	·	0%
CN(C)c1ccc(/C=C/c2ccnc3ccccc23)cc1O	14%	·	·	·	-17%	·
CC/C(=N\Nc1ccc([N+](=O)[O-])cc1)c1ccccc1	·	-10%	?	·	·	-12%
C=CC1=C2C=C(C3CC3)N(C3CCCCC3)C=C2C(=O)C(C)(OC(=O)c2ccco2)C1=O (stereo unspecified)	·	19%[14.2 µM]	·	·	·	·
COc1ccccc1C(=O)N[C@@H]1c2ccccc2C2(CCN(Cc3cnn(C)c3C)CC2)[C@H]1O	-4%	·	·	·	-21%	4%

Screening results: PubChem BioAssay, National Center for Advancing Translational Sciences (NCATS)
